“And” between values parts separate entries of the source, which are not always exact repeats. Equal values may be shown once. Among all 5,500 compounds or so, about 2,000 (36%) were called active. About 18% were inconclusive and are not listed. The list shows a part of the results. Unmarked numbers belong to inactive results. Cut-off read from the data, not from the text of the source: active = normalized growth mostly below about 0.91 (no sharp cut-off); inconclusive = no clear call, values can overlap the other calls; inactive = mostly above about 0.92.
Experiment: chemical genetic growth profiling, strain panel (AID 1159580);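 note: tested at 20 µM; growth read once vehicle control cultures reached saturation at 30 °C; 1 = growth at the plate median or of vehicle wells; lower values mean less growth of the strain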
Details: S. cerevisiae deletion strains, growth OD

In the case of `CC[C@H](C)C(=O)O[C@H]1C[C@@H](C)C=C2C=C[C@H](C)[C@H](CC[C@@H]3C[C@@H](O)CC(=O)O3)[C@H]21`, the normalized growth (locus YAL013W, strain DEP1, hits give low values) is reported as 0.982, the normalized growth (locus YAL021C, strain ccr4, hits give low values) is reported as 0.82 (active) and the normalized growth (locus YAL026C, strain drs2, hits give low values) is reported as 0.994. The normalized growth (locus YAL030W, strain snc1, hits give low values) was 1.01, the normalized growth (locus YBL061C, strain skt5, hits give low values) was 1 and the normalized growth (locus YBR009C, strain hhf1, hits give low values) was 1.02. For the same compound, the normalized growth (locus YBR021W, strain FUR4, hits give low values) was 1.04, the normalized growth (locus YBR023C, strain chs3, hits give low values) was 1.01 and the normalized growth (locus YBR171W, strain sec66, hits give low values) was 1. For the same compound, the normalized growth (locus YBR229C, strain ROT2, hits give low values) was 0.944, the normalized growth (locus YBR231C, strain swc5, hits give low values) was 0.915 and the normalized growth (locus YBR279W, strain paf1, hits give low values) was 1.01. It also gave a normalized growth (locus YCL011C, strain gbp2, hits give low values) of 1.01, a normalized growth (locus YCL016C, strain dcc1, hits give low values) of 0.999 and a normalized growth (locus YCL029C, strain bik1, hits give low values) of 0.991. It also gave a normalized growth (locus YCL061C, strain MRC1, hits give low values) of 0.997, a normalized growth (locus YCL069W, strain vba3, hits give low values) of 1.01 and a normalized growth (locus YCR088W, strain abp1, hits give low values) of 0.998. For the same compound, the normalized growth (locus YDL005C, strain med2, hits give low values) was 0.982, the normalized growth (locus YDL035C, strain GPR1, hits give low values) was 0.961 and the normalized growth (locus YDL040C, strain nat1, hits give low values) was 1.01. The normalized growth (locus YDL074C, strain BRE1, hits give low values) was 1, the normalized growth (locus YDL101C, strain DUN1, hits give low values) was 0.977 and the normalized growth (locus YDL134C, strain PPH21, hits give low values) was 0.971. It also gave a normalized growth (locus YDL185W, strain tfp1, hits give low values) of 0.977, a normalized growth (locus YDL192W, strain arf1, hits give low values) of 0.983 and a normalized growth (locus YDR001C, strain nth1, hits give low values) of 1. For the same compound, the normalized growth (locus YDR069C, strain doa4, hits give low values) was 1.01, the normalized growth (locus YDR101C, strain arx1, hits give low values) was 1.02 and the normalized growth (locus YDR137W, strain rgp1, hits give low values) was 1.28 [resistant] (active). For the same compound, the normalized growth (locus YDR150W, strain NUM1, hits give low values) was 0.967, the normalized growth (locus YDR159W, strain sac3, hits give low values) was 1.02 and the normalized growth (locus YDR162C, strain NBP2, hits give low values) was 0.951. The normalized growth (locus YDR195W, strain ref2) was 1.06, the normalized growth (locus YDR297W, strain sur2, hits give low values) was 0.997 and the normalized growth (locus YDR318W, strain mcm21, hits give low values) was 0.996. For the same compound, the normalized growth (locus YDR334W, strain swr1, hits give low values) was 0.954, the normalized growth (locus YDR335W, strain msn5, hits give low values) was 1 and the normalized growth (locus YDR388W, hits give low values) was 0.996. The normalized growth (locus YDR392W, strain spt3, hits give low values) was 0.983, the normalized growth (locus YDR502C, strain sam2, hits give low values) was 0.969 and the normalized growth (locus YEL003W, strain gim4, hits give low values) was 1. It also gave a normalized growth (locus YEL037C, strain rad23, hits give low values) of 1, a normalized growth (locus YEL061C, strain CIN8 (second series), hits give low values) of 1 and a normalized growth (locus YEL061C, strain CIN8, hits give low values) of 0.979. It also gave a normalized growth (locus YER015W, strain faa2, hits give low values) of 1.01, a normalized growth (locus YER016W, strain bim1, hits give low values) of 1 and a normalized growth (locus YER110C, hits give low values) of 0.974. For the same compound, the normalized growth (locus YER111C, strain swi4, hits give low values) was 1.01, the normalized growth (locus YER155C, strain BEM2 (second series), hits give low values) was 1.01 and the normalized growth (locus YER155C, strain BEM2, hits give low values) was 0.986. It also gave a normalized growth (locus YER167W, strain BCK2, hits give low values) of 0.942, a normalized growth (locus YFR010W, strain ubp6, hits give low values) of 1.02 and a normalized growth (locus YGL078C, strain dbp3, hits give low values) of 0.984. The normalized growth (locus YGL086W, strain mad1, hits give low values) was 0.968, the normalized growth (locus YGL167C, strain pmr1, hits give low values) was 0.998 and the normalized growth (locus YGL173C, strain kem1, hits give low values) was 1.01. It also gave a normalized growth (locus YGL227W, strain vid30, hits give low values) of 0.996, a normalized growth (locus YGL240W, strain doc1, hits give low values) of 1.04 and a normalized growth (locus YGL248W, strain PDE1, hits give low values) of 0.974. The normalized growth (locus YGL253W, strain hxk2, hits give low values) was 0.996, the normalized growth (locus YGR078C, strain PAC10, hits give low values) was 0.996 and the normalized growth (locus YGR135W, strain pre9, hits give low values) was 0.942. For the same compound, the normalized growth (locus YGR229C, strain SMI1, hits give low values) was 0.95, the normalized growth (locus YGR252W, strain gcn5, hits give low values) was 0.878 and the normalized growth (locus YHR013C, strain ard1, hits give low values) was 1.04. For the same compound, the normalized growth (locus YHR027C, strain rpn1, hits give low values) was 1.01, the normalized growth (locus YHR030C, strain SLT2, hits give low values) was 0.985 and 0.963 and the normalized growth (locus YHR079C, strain IRE1 (second series), hits give low values) was 0.995. The normalized growth (locus YHR079C, strain IRE1, hits give low values) was 0.992, the normalized growth (locus YHR094C, strain hxt1, hits give low values) was 0.989 and the normalized growth (locus YHR129C, strain ARP1, hits give low values) was 0.996. It also gave a normalized growth (locus YHR142W, strain chs7, hits give low values) of 1, a normalized growth (locus YHR200W, strain rpn10, hits give low values) of 0.994 and a normalized growth (locus YIL066C, strain RNR3, hits give low values) of 0.965. It also gave a normalized growth (locus YIL073C, strain SPO22, hits give low values) of 0.823, a normalized growth (locus YIL125W, strain kgd1, hits give low values) of 0.974 and a normalized growth (locus YIR030C, strain dcg1, hits give low values) of 0.976. For the same compound, the normalized growth (locus YJL092W, strain hpr5, hits give low values) was 1, the normalized growth (locus YJL095W, strain BCK1 (second series), hits give low values) was 1.01 and the normalized growth (locus YJL095W, strain BCK1, hits give low values) was 0.988 and 0.96. For the same compound, the normalized growth (locus YJL115W, strain asf1, hits give low values) was 1.01, the normalized growth (locus YJL129C, strain trk1, hits give low values) was 0.997 and the normalized growth (locus YJL134W, strain LCB3, hits give low values) was 0.979. It also gave a normalized growth (locus YJL154C, strain vps35, hits give low values) of 1.01, a normalized growth (locus YJL164C, strain tpk1, hits give low values) of 1 and a normalized growth (locus YJL166W, strain qcr8, hits give low values) of 1.01. For the same compound, the normalized growth (locus YJL168C, strain set2, hits give low values) was 0.996, the normalized growth (locus YJL187C, strain SWE1 (second series), hits give low values) was 0.989 and the normalized growth (locus YJL187C, strain SWE1, hits give low values) was 1. For the same compound, the normalized growth (locus YJR043C, strain POL32, hits give low values) was 1.04 and the normalized growth (locus YJR066W, strain TOR1, hits give low values) was 0.915.
